The text below walks through data of PubChem BioAssay (NCI).

SMILES strings stand for the structures. The panel holds about 79,000 compounds, 15% with a hit somewhere; the sample as a whole holds those more often. A number with no mark means an inactive call. Calls of active or inactive are those of the source. No stated cut-off is given here; in the data, active means growth inhibition above about 70%; inactive means the rest.

A short description of test [1]: NCI Yeast Anticancer Drug Screen. Data for the rad50 strain (AID 155).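 Further: 0% = growth of vehicle-only cultures of the same strain.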 The conditions noted are these: S. cerevisiae rad50 strain growth inhibition, active compounds read high. The procedure, abridged:
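Compounds were tested on a yeast strain with an engineered DNA damage repair alteration; the reported value is growth inhibition normalised to vehicle treatment.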

Test [2] is described as follows: NCI Yeast Anticancer Drug Screen. Data for the mec2-1 strain (AID 157). The conditions noted are these: S. cerevisiae mec2-1 strain, active compounds read high. The procedure, abridged: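 Each compound was tested on mec2-1 yeast, a strain altered in DNA damage repair or cell cycle control. Growth inhibition is reported relative to vehicle.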
A short description of test [3]: NCI Yeast Anticancer Drug Screen. Data for the sgs1 mgt1 strain (AID 161).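 Further: 0% = growth of cultures given vehicle only.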 As to conditions: S. cerevisiae sgs1 mgt1 strain, active compounds read high. The procedure, abridged:
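Mutant yeast exposed to compound; growth scored against vehicle-only wells.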

Test [4] in a line: NCI Yeast Anticancer Drug Screen. Data for the cln2 rad14 strain (AID 165).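 Further: 0% = growth equal to vehicle treated cultures.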 The conditions noted are these: S. cerevisiae cln2 rad14 strain, active compounds read high. The procedure, abridged:
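Test compounds were added to cln2 rad14 yeast cultures; inhibition of growth was then determined by comparison with vehicle treatment.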

A short description of test [5]: NCI Yeast Anticancer Drug Screen. Data for the bub3 strain (AID 167). The conditions noted are these: S. cerevisiae bub3 mutant strain, active compounds read high. The procedure, abridged:
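Growth of a checkpoint-deficient yeast mutant is measured after compound exposure. Values represent inhibition relative to vehicle.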

The nature of test [6]: NCI Yeast Anticancer Drug Screen. Data for the mlh1 rad18 strain (AID 175). As to conditions: S. cerevisiae mlh1 rad18 strain growth inhibition, active compounds read high. The procedure, abridged: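 Inhibition values reflect reduced growth of mutant yeast versus vehicle-treated controls following compound exposure; the mutations affect DNA damage repair.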
Setting [7] is: at 5.0 µM (retest, dose inferred, filed as 0.5).
Where [8] appears, read: at 50.0 µM (retest, dose inferred, filed as 5.0).

For `Cc1cccc(OCC(O)CN2CC2)c1` (stereo unspecified), the growth inhibition in test [1] (setting [7]) is 2%; in test [1] (setting [8]), 64%; in test [1] (at 50.0 µM), 87.4% (active); in test [2] (setting [7]), 4%; in test [2] (setting [8]), 52%; in test [2] (at 50.0 µM) it was 89.8% (active). Moreover, the growth inhibition in test [3] (setting [7]) is 4%; in test [3] (setting [8]), 78% (active); in test [3] (at 50.0 µM) it was 89.4% (active); in test [4] (setting [7]), 4%; in test [4] (setting [8]), 34%; in test [4] (at 50.0 µM), 87.8% (active). In addition, the growth inhibition in test [5] (setting [7]) was -1%; in test [5] (setting [8]), 34%; in test [5] (at 50.0 µM), 87.8% (active); in test [6] (setting [7]) it was 2%; in test [6] (setting [8]) it was 95% (active); in test [6] (at 50.0 µM) it was 88.5% (active).

Take `CC[CH2][Sn]([Br])([Br])[CH2]CC`: the growth inhibition in test [1] (setting [7]) was 29%; in test [1] (setting [8]) it was 91% (active); in test [1] (at 50.0 µM), 83.2% (active); in test [2] (setting [7]), 21%; in test [2] (setting [8]) it was 95% (active); in test [2] (at 50.0 µM), 87.2% (active). In addition, the growth inhibition is 35% in test [3] (setting [7]); 95% (active) in test [3] (setting [8]); 87.1% (active) in test [3] (at 50.0 µM); 26% in test [4] (setting [7]); 87% (active) in test [4] (setting [8]); 85.2% (active) in test [4] (at 50.0 µM). In addition, the growth inhibition in test [5] (setting [7]) is 31%; in test [5] (setting [8]) it was 96% (active); in test [5] (at 50.0 µM) it was 83.2% (active); in test [6] (setting [7]), 33%; in test [6] (setting [8]), 93% (active); in test [6] (at 50.0 µM) it was 87.1% (active).

For the compound `C1CC[N-]CC1.[Cl][Au]([Cl])[Cl]`, the growth inhibition in test [1] (setting [7]) is 42%; in test [1] (setting [8]) it was 93% (active); in test [1] (at 50.0 µM) it was 93.3% (active); in test [2] (setting [7]), 15%; in test [2] (setting [8]), 63%; in test [2] (at 50.0 µM), 65.5%. Further, the growth inhibition in test [3] (setting [7]) was 26%; in test [3] (setting [8]), 89% (active); in test [3] (at 50.0 µM), 93% (active); in test [4] (setting [7]), 31%; in test [4] (setting [8]) it was 74% (active); in test [4] (at 50.0 µM), 60.4%. For the same compound, the growth inhibition was 25% in test [5] (setting [7]); 76% (active) in test [5] (setting [8]); 48.9% in test [5] (at 50.0 µM); 34% in test [6] (setting [7]); 94% (active) in test [6] (setting [8]); 96.8% (active) in test [6] (at 50.0 µM).

Turning to `Oc1c(Cl)cc(-c2cc(Cl)c(O)c(Cl)c2)cc1Cl`, the growth inhibition is 95% (active) in test [1] (setting [7]); 94% (active) in test [1] (setting [8]); 84.2% (active) in test [1] (at 50.0 µM); 96% (active) in test [2] (setting [7]); 97% (active) in test [2] (setting [8]); 89% (active) in test [2] (at 50.0 µM). Besides, the growth inhibition in test [3] (setting [7]) was 89% (active); in test [3] (setting [8]), 97% (active); in test [3] (at 50.0 µM) it was 89.7% (active); in test [4] (setting [7]) it was 57%; in test [4] (setting [8]), 98% (active); in test [4] (at 50.0 µM), 87.6% (active). Besides, the growth inhibition was 92% (active) in test [5] (setting [7]); 96% (active) in test [5] (setting [8]); 86.7% (active) in test [5] (at 50.0 µM); 99% (active) in test [6] (setting [7]); 99% (active) in test [6] (setting [8]); 84.9% (active) in test [6] (at 50.0 µM).

For the compound `CC1CCS(=O)(=O)CC1.[Cl][Hg][Cl]`, the growth inhibition in test [1] (setting [7]) is 98% (active); in test [1] (setting [8]), 99% (active); in test [1] (at 50.0 µM), 99.6% (active); in test [2] (setting [7]) it was 99% (active); in test [2] (setting [8]) it was 99% (active); in test [2] (at 50.0 µM), 99.6% (active). Besides, the growth inhibition in test [3] (setting [7]) is 99% (active); in test [3] (setting [8]), 99% (active); in test [3] (at 50.0 µM), 99.6% (active); in test [4] (setting [7]), 99% (active); in test [4] (setting [8]), 99% (active); in test [4] (at 50.0 µM), 99.3% (active). For the same compound, the growth inhibition was 99% (active) in test [5] (setting [7]); 99% (active) in test [5] (setting [8]); 99.5% (active) in test [5] (at 50.0 µM); 99% (active) in test [6] (setting [7]); 99% (active) in test [6] (setting [8]); 99.5% (active) in test [6] (at 50.0 µM).

For `CCOC(=O)C(Cc1ccc(O)cc1)NCc1ccc(N(CCCl)CCCl)cc1` (stereo unspecified), the growth inhibition in test [1] (setting [7]) was 83% (active); in test [1] (setting [8]), 83% (active); in test [1] (at 50.0 µM) it was 37.8%; in test [2] (setting [7]), 36%; in test [2] (setting [8]), 94% (active); in test [2] (at 50.0 µM), 69.1%. In addition, the growth inhibition is 64% in test [3] (setting [7]); 99% (active) in test [3] (setting [8]); 72.2% (active) in test [3] (at 50.0 µM); 52% in test [4] (setting [7]); 84% (active) in test [4] (setting [8]); 56.7% in test [4] (at 50.0 µM). For the same compound, the growth inhibition in test [5] (setting [7]) is 65%; in test [5] (setting [8]) it was 94% (active); in test [5] (at 50.0 µM), 69.5%; in test [6] (setting [7]) it was 80% (active); in test [6] (setting [8]), 76% (active); in test [6] (at 50.0 µM), 76.7% (active).

As for `NC(N)=N/N=C1\C(=O)N(c2ccc(Cl)cc2)C(=O)C1C(=O)Nc1ccc(Cl)cc1` (stereo unspecified), the growth inhibition in test [1] (setting [7]) was 1%; in test [1] (setting [8]), -2%; in test [1] (at 50.0 µM), 54.6%; in test [2] (setting [7]) it was 14%; in test [2] (setting [8]) it was 17%; in test [2] (at 50.0 µM) it was 46.1%. Further, the growth inhibition in test [3] (setting [7]) is 5%; in test [3] (setting [8]) it was 11%; in test [3] (at 50.0 µM) it was 76.1% (active); in test [4] (setting [7]), 0%; in test [4] (setting [8]) it was -3%; in test [4] (at 50.0 µM) it was -8.8%. For the same compound, the growth inhibition in test [5] (setting [7]) is 8%; in test [5] (setting [8]), 19%; in test [5] (at 50.0 µM) it was -7.75%; in test [6] (setting [7]), 2%; in test [6] (setting [8]), -14%; in test [6] (at 50.0 µM), 83.1% (active).
